# Results: PubChem BioAssay (EPA / NIEHS)
# Where “and” joins values, the source holds several entries; their conditions need not be identical. Equal values may be shown once. Records with an inconclusive call do not appear. More than one record can exist for a structure, and the calls need not agree. Calls of active or inactive are those of the source. The calls were made as follows: active = hit-call score of the fitted dose curve at least 0.9, where 1 is the maximum; inconclusive = response in the unintended direction; inactive = score below 0.9.
# Columns and labels:
# [1] = target: human Adenosine A2a Receptor (AdoRA2a), ADORA2A (gene 135) (UniProt P29274); assay: NVS_GPCR_hAdoRA2a: NovaScreen (NVS) G Protein-Coupled Receptor Assay for human Adenosine A2a Receptor (AdoRA2a) (AID 2283256)
# Chain of human Adenosine A2a Receptor (AdoRA2a), ADORA2A (gene 135) (P29274 whole entry, looked up): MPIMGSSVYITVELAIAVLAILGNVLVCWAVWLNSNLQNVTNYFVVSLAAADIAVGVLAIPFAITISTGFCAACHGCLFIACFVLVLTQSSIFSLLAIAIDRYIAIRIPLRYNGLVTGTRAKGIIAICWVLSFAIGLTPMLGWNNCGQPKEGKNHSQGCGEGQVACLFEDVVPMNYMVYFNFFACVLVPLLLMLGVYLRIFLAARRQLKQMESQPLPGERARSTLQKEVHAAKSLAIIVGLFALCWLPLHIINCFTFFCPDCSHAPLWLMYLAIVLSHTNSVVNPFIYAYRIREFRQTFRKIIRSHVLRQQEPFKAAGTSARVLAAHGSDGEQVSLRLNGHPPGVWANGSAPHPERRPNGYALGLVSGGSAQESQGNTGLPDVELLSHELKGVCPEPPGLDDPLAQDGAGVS
# Method in brief: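 HEK293-derived receptor preparation, radioligand displacement, 1.5 h, filtration + scintillation read. Loss of bound signal scored vs DMSO. Single-point 25 uM in duplicate first, then concentration-response for actives.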
# [2] = target: D(1A) dopamine receptor (Homo sapiens) (UniProt P21728); assay: NVS_GPCR_hDRD1: NovaScreen (NVS) G Protein-Coupled Receptor Assay for human Dopamine Receptor D1 (DRD1) (AID 2283269)
# Chain of D(1A) dopamine receptor (Homo sapiens) (P21728 whole entry, looked up): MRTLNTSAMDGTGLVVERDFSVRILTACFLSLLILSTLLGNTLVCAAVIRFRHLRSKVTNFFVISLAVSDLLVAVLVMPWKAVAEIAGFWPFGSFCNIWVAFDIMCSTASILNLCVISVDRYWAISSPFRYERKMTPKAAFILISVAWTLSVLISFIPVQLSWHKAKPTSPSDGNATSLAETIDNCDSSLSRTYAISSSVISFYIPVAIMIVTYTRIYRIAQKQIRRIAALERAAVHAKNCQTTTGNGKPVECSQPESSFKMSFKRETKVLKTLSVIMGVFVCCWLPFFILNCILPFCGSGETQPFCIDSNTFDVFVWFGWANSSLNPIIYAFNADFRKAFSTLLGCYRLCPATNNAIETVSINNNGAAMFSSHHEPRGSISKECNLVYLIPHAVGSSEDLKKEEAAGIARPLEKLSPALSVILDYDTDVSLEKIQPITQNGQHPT
# Method in brief: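 Radioligand displacement binding on membranes/protein extracted from HEK293 expressing human D1, cell-free; read 1 h after dosing by filter-based scintillation counting. Primary screen in duplicate at 25 uM, actives followed up in concentration series; signal loss versus DMSO baseline.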
# [3] = target: human Phosphoinositide 3-kinase alpha (PI3Ka), PIK3CA (gene 5290) (UniProt P42336); assay: NVS_ENZ_hPI3Ka: NovaScreen (NVS) Enzymatic Assay for human Phosphoinositide 3-kinase alpha (PI3Ka) (AID 2283196)
# Chain of human Phosphoinositide 3-kinase alpha (PI3Ka), PIK3CA (gene 5290) (P42336 whole entry, looked up): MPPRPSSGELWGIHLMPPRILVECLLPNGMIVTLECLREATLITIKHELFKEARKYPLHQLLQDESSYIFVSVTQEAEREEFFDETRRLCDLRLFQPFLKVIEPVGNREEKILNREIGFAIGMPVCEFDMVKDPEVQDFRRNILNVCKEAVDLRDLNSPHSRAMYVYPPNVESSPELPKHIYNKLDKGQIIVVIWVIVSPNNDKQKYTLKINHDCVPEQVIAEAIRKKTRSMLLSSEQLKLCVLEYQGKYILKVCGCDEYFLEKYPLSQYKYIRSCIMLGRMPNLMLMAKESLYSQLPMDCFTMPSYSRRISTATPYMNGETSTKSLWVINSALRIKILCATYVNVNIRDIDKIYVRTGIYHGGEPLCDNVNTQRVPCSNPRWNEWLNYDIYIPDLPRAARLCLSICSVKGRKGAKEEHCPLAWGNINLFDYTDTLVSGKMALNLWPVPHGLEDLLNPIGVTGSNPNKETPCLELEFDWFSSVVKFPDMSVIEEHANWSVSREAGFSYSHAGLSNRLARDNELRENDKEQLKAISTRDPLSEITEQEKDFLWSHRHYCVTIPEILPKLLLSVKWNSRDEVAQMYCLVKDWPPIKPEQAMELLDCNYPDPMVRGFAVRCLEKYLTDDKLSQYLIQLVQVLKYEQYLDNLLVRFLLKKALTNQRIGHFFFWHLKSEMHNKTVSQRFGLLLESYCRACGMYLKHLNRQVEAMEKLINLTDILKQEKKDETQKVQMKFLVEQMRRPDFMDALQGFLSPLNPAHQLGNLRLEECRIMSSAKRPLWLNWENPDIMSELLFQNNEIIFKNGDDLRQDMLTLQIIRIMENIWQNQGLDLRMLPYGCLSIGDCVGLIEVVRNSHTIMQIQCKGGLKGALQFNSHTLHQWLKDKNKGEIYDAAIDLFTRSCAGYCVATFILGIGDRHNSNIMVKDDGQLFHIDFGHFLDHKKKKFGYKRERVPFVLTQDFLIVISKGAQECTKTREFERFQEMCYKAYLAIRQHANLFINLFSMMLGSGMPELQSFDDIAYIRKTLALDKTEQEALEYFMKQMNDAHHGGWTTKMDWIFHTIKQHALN
# Method in brief: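 Recombinant human PI3Kα with fluorescent substrate, 1 h, product separated by electrophoretic mobility shift; 25 uM duplicate screen, hits (e.g., 30% inhibition) retested singly up to 50 uM; loss of signal vs DMSO.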
# [4] = target: sheep Cyclooxygenase-1 (Cox1), PTGS1 (gene 443551) (UniProt P05979); assay: NVS_ENZ_oCOX1: NovaScreen (NVS) Enzymatic Assay for sheep Cyclooxygenase-1 (Cox1) (AID 2283239);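 also: actives reduce cyclooxygenase activity so potencies are for inhibitors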
# Chain of sheep Cyclooxygenase-1 (Cox1), PTGS1 (gene 443551) (P05979 whole entry, looked up): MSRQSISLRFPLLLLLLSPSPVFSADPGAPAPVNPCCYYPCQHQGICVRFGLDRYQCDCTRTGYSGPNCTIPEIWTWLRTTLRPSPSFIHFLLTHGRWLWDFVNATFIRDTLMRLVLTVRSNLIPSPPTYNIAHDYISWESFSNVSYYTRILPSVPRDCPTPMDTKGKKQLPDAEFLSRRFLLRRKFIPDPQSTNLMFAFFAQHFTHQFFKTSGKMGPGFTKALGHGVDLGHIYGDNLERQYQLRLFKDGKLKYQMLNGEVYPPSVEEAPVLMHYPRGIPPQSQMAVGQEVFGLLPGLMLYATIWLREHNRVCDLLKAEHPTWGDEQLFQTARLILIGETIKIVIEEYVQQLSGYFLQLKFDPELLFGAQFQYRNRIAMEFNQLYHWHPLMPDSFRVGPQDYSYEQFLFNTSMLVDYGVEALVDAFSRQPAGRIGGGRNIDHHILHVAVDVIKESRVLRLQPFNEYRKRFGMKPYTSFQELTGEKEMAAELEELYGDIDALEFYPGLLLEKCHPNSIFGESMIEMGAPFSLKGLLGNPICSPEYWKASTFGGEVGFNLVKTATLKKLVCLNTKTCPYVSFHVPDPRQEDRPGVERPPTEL
# Method in brief: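 COX1 from ovine seminal vesicles, activity read colorimetrically about 0.66 h after dosing. Primary screen in duplicate at 25 uM; actives retested in concentration series; loss of signal fitted versus DMSO.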
# [5] = target: Sodium channel protein type 1 subunit alpha (Rattus norvegicus) (UniProt P04774); assay: NVS_IC_rNaCh_site2: NovaScreen (NVS) Ion Channel Assay for rat Sodium Channel, Site 2 (NaCh) (AID 2283322);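 also: hit means loss of radioligand binding signal relative to DMSO so AC50 marks displacement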
# Method in brief: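 Initial duplicate single-point testing at 25 uM, followed by concentration-response runs for actives. Binding of radioligand to rat forebrain membranes quantified after 1 h via filter-based radiodetection.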
# [6] = target: Muscarinic acetylcholine receptor M2 (Homo sapiens) (UniProt P08172); assay: NVS_GPCR_hM2: NovaScreen (NVS) G Protein-Coupled Receptor Assay for human Muscarinic, M2 Receptor (AID 2283273)
# Method in brief: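 Filter-based radiodetection read bound radioligand 1 h after dosing CHO-derived membrane protein. Single-concentration duplicates (25 uM) first, then concentration-response for actives; signal loss versus DMSO scored.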
# [7] = target: human Peripheral-type Benzodiazepine Receptor (PBR), TSPO (gene 706) (UniProt P30536); assay: NVS_MP_hPBR: NovaScreen (NVS) Membrane Protein Assay for human Peripheral-type Benzodiazepine Receptor (PBR) (AID 2283331);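 also: hits reduce radioligand binding relative to DMSO baseline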
# Chain of human Peripheral-type Benzodiazepine Receptor (PBR), TSPO (gene 706) (P30536 whole entry, looked up): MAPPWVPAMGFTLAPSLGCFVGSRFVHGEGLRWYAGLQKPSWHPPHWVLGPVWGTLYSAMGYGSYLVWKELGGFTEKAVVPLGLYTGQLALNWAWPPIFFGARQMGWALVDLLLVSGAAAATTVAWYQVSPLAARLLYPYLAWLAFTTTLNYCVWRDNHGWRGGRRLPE
# Method in brief: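 Cell-free radioligand displacement, human colonic membranes, 1 h exposure. Filter radiodetection read-out. Single-concentration duplicates (25 uM), then concentration-response for actives; DMSO negative control.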
# [8] = target: human Vascular Endothelial Growth Factor Receptor 1 (VEGFR1), FLT1 (gene 2321) (UniProt P17948); assay: NVS_ENZ_hVEGFR1: NovaScreen (NVS) Enzymatic Assay for human Vascular Endothelial Growth Factor Receptor 1 (VEGFR1) (AID 2283226)
# Chain of human Vascular Endothelial Growth Factor Receptor 1 (VEGFR1), FLT1 (gene 2321) (P17948 whole entry, looked up): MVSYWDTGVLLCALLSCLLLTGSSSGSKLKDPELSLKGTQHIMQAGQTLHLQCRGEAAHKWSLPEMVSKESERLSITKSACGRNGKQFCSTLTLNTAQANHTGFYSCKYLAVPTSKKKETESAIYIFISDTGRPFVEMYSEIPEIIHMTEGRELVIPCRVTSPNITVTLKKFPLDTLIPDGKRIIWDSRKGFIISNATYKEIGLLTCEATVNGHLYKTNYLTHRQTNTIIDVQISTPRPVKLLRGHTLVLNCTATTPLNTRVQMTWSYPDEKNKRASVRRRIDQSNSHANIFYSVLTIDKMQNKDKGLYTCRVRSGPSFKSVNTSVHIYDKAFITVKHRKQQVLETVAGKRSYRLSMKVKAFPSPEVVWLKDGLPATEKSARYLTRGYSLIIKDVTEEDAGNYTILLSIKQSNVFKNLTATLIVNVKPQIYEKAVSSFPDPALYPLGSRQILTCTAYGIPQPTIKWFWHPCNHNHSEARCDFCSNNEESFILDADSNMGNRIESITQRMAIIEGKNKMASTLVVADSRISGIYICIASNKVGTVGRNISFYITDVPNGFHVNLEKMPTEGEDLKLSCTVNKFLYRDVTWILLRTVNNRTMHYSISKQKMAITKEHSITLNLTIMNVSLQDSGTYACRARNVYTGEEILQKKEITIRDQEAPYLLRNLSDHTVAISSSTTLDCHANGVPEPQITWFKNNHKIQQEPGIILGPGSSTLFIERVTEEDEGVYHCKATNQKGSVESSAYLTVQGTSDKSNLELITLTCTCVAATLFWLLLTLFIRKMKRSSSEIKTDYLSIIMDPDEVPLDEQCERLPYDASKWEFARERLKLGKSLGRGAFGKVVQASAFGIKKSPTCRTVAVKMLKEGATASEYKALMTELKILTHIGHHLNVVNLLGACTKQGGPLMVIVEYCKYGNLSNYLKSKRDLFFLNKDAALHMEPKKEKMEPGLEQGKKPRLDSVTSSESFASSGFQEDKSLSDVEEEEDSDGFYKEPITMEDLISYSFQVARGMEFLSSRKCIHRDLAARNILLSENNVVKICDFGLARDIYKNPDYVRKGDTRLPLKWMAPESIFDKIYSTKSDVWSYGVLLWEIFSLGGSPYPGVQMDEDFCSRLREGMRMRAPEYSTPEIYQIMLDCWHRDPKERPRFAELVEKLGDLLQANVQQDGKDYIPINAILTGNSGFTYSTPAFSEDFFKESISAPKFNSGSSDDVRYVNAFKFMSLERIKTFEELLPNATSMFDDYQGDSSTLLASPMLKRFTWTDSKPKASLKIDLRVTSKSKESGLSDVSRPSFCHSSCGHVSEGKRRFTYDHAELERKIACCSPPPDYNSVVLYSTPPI
# Method in brief: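 Kinase activity of recombinant human VEGFR1 was read by fluorescence after electrophoretic separation of product from substrate, 1 h post-dosing; initial duplicate single-point testing at 25 uM, followed by concentration-series follow-up, with DMSO as baseline.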
# [9] = target: guinea pig Opioid, Kappa 1 Receptor (OpiateK), OPRK1 (gene 100135587) (UniProt P41144); assay: NVS_GPCR_gOpiateK: NovaScreen (NVS) G Protein-Coupled Receptor Assay for guinea pig Opioid, Kappa 1 Receptor (OpiateK) (AID 2283252);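 also: radioligand displacement from kappa opioid receptor in guinea pig cerebellar membranes; active means reduced radioligand binding relative to DMSO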
# Method in brief: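 Cell-free tissue prep: guinea pig cerebellar membranes, radioligand displacement, 2 h incubation. Readout: filtration plus scintillation counting. Primary single-point 25 uM duplicate; actives retested in concentration series; DMSO negative control.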
# [10] = target: bovine Estrogen Receptor (ER), ESR1 (gene 407238) (UniProt P49884); assay: NVS_NR_bER: NovaScreen (NVS) Nuclear Receptor Binding Assay for bovine Estrogen Receptor (ER) (AID 2283345);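 also: actives lower the bound radioligand count which means they displace the ER ligand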
# Method in brief: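 Cell-free radioligand binding with bovine uterine membrane extracts, read 18 hours after dosing by scintillation counting. Loss of signal versus DMSO baseline indicates displacement. Primary screen run in duplicate at 25 uM, actives followed in concentration series.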
# [11] = target: Estrogen receptor (Homo sapiens) (UniProt P03372); assay: NVS_NR_hER: NovaScreen (NVS) Nuclear Receptor Binding Assay for human Estrogen Receptor (ER) (AID 2283348)
# Chain of Estrogen receptor (Homo sapiens) (P03372 whole entry, looked up, the tested form may be a part): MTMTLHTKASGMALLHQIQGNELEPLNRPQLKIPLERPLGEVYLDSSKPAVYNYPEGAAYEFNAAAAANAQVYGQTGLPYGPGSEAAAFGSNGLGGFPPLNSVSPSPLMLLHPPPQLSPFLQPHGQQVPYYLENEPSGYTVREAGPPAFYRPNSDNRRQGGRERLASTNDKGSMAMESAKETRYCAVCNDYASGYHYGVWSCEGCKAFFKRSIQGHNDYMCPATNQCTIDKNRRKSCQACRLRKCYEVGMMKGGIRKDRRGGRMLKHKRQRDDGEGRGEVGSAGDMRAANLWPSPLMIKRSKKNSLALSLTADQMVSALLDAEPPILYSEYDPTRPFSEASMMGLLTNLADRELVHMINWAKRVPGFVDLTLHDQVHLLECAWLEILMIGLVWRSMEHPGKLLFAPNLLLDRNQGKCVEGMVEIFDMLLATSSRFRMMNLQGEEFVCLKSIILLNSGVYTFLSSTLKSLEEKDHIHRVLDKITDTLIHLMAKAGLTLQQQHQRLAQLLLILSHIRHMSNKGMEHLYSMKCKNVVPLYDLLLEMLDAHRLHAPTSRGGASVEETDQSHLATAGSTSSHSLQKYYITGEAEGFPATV
# Method in brief: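 MCF7-derived receptor extract, radiolabelled ligand, competitive displacement. Read: scintillation counts at 18 h. DMSO = negative control/baseline. Primary 25 uM duplicate; follow-up concentration–response.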
# [12] = target: human Adenosine A1 Receptor (AdoRA1), ADORA1 (gene 134) (UniProt P30542); assay: NVS_GPCR_hAdoRA1: NovaScreen (NVS) G Protein-Coupled Receptor Assay for human Adenosine A1 Receptor (AdoRA1) (AID 2283254)
# Method in brief: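 Radioligand binding was run on human cortical membranes, cell-free, with filter-based scintillation counting 1 h after dosing. The primary screen was duplicate at 25 uM, followed by concentration series. Signal loss versus DMSO was fitted positive-direction.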
# [13] = target: rat Peripheral-type Benzodiazepine Receptor (PBR), Tspo (gene 24230) (UniProt P16257); assay: NVS_MP_rPBR: NovaScreen (NVS) Membrane Protein Assay for rat Peripheral-type Benzodiazepine Receptor (PBR) (AID 2283335)
# Chain of rat Peripheral-type Benzodiazepine Receptor (PBR), Tspo (gene 24230) (P16257 whole entry, looked up): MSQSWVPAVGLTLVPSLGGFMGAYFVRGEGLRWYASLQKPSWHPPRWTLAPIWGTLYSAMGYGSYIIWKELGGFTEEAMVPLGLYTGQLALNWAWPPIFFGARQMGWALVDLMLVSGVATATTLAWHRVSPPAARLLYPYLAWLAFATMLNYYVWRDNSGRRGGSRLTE
# Method in brief: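 Single-concentration duplicate screening at 25 uM preceded concentration-series retesting of actives. Binding of a specific radioligand to rat kidney membrane PBR was read by filtration radiodetection after 1 h, with plate-wise positive and negative controls.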
# [14] = target: human Neurokinin, NK2 Receptor, TACR2 (gene 6865) (UniProt P21452); assay: NVS_GPCR_hNK2: NovaScreen (NVS) G Protein-Coupled Receptor Assay for human Neurokinin, NK2 Receptor (AID 2283278);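 also: actives reduce bound radioligand signal relative to DMSO baseline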
# Method in brief: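 Radioligand binding on membranes from CHO cells expressing receptor, filter-based scintillation read 4 h after dosing. Initial duplicate screen at 25 uM, actives in concentration series; loss of signal versus DMSO.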
# [15] = target: human Thromboxane A2 Receptor (TXA2), TBXA2R (gene 6915) (UniProt P21731); assay: NVS_GPCR_hTXA2: NovaScreen (NVS) G Protein-Coupled Receptor Assay for human Thromboxane A2 Receptor (TXA2) (AID 2283282);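 also: actives reduce bound radioligand signal relative to DMSO baseline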
# Method in brief: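 Cell-free radioligand binding with human platelet-derived receptor; 1 h after dosing, filter-based scintillation counting, loss of signal vs DMSO. Primary screen in duplicate at 25 uM.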
# [16] = target: human Opioid Receptor Mu (Opiate Mu), OPRM1 (gene 4988) (UniProt P35372); assay: NVS_GPCR_hOpiate_mu: NovaScreen (NVS) G Protein-Coupled Receptor Assay for human Opioid Receptor Mu (Opiate Mu) (AID 2283290);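 also: hits lower bound tracer signal versus DMSO meaning displacement of the ligand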
# Method in brief: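 Radioligand displacement binding on membranes from CHO cells expressing the receptor, 2.5 h after dosing, filter-based scintillation counting; loss of signal vs DMSO baseline. Screened in duplicate at 25 uM, actives then run in concentration series.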
# [17] = target: Estrogen receptor (Homo sapiens) (UniProt P03372); assay: OT_ER_ERaERa_1440: Odyssey Thera (OT) 24-hour HEK293T Protein-Complementation Assay for Estrogen Receptor-alpha/-alpha Homodimer (AID 2283349);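 also: hits raise fluorescence above DMSO for agonists and antagonists alike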
# Method in brief: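 Cells (HEK293T) carrying the fragment-tagged ERα LBD (aa 310-547) pair are treated with chemical for 24 hours. Nuclear and/or cytoplasmic fluorescence is then quantified on a laser scanning cytometer. Activity is scored as signal gain against DMSO.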
# [18] = target: Estrogen receptor (Homo sapiens) (UniProt P03372); assay: OT_ER_ERaERa_0480: Odyssey Thera (OT) 8-hour HEK293T Protein-Complementation Assay for Estrogen Receptor-alpha/-alpha Homodimer (AID 2283351);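 also: rise in fluorescence from reassembled reporter fragments on ERα LBD homodimer in nucleus or whole cell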
# Method in brief: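 Read-out: fluorescence intensity rise relative to DMSO, nuclear for agonists, nuclear plus cytoplasmic for antagonists. Construct is the ERα LBD (aa 310-547) homodimer fragment-complementation pair, stably expressed in HEK293T; exposure 8 h.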
structure (smiles),measurement,setting,value
C1=CCCC1,outcome,[1],inactive
same,outcome,[2],inactive
N#[N+]c1ccc2c(S(=O)(=O)[O-])cccc2c1O,outcome,[3],inactive
same,AC50,[4],5.62 µM (active)
COCc1c(C(C)C)nc(C(C)C)c(/C=C/[C@@H](O)C[C@@H](O)CC(=O)O)c1-c1ccc(F)cc1,outcome,[1],inactive
same,AC50,[5],1.81 µM (active)
COCCOCCOCCOCCOC,outcome,[3],inactive
CC(C)c1ccc(C=O)cc1,outcome,[1],inactive
same,outcome,[6],inactive
CCOc1nc(F)cc2nc(S(=O)(=O)Nc3c(Cl)cccc3C(=O)OC)nn12,AC50,[2],25 µM (active)
same,AC50,[7],1.63 µM (active)
CCCOC(=O)CCCCC(=O)OCCC,AC50,[3],2 µM (active)
same,AC50,[8],42.3 µM (active)
C#CC1(O)CC[C@H]2[C@@H]3CCC4=CCCC[C@@H]4[C@H]3CC[C@@]21C (stereo not given in full),AC50,[4],43.8 µM (active)
same,outcome,[9],inactive
same,outcome,[2],inactive
same,AC50,[10],6.05 µM (active)
same,AC50,[11],0.258 µM (active)
same,outcome,[11],inactive
CCCC(C)CCC(C)=O (stereo not given),outcome,[2],inactive
O=C(Nc1ccccc1SSc1ccccc1NC(=O)c1ccccc1)c1ccccc1,AC50,[12],25 µM (active)
same,AC50,[7],6.22 µM (active)
same,outcome,[13],inactive
same,outcome,[11],inactive
c1ccc(-c2ccccn2)nc1,outcome,[4],inactive
Cn1c(=O)[nH]c2ncn(C)c2c1=O,AC50,[12],25 µM (active)
CNC(=S)N(C)C,outcome,[3],inactive
same,outcome,[8],inactive
CC(C)(c1cc(Br)c(OCCO)c(Br)c1)c1cc(Br)c(OCCO)c(Br)c1,AC50,[3],2.62 µM (active)
O=C(Cl)c1cc(C(=O)Cl)cc(C(=O)Cl)c1,AC50,[14],15 µM (active)
Cc1ccc(C2OC[C@@H]3OC(c4ccc(C)cc4)O[C@H]([C@H](O)CO)[C@@H]3O2)cc1 (stereo not given in full),outcome,[15],inactive
O=c1c2ccccc2oc2ccccc12,outcome,[1],inactive
Cc1cc(C)c(C)c(C)c1,outcome,[3],inactive
CCCCCCCCCCCCCCCC[N+](C)(C)CC,AC50,[3],1.95 µM (active)
same,outcome,[8],inactive
same,AC50,[1],44.2 µM (active)
same,AC50,[2],1.95 µM (active)
same,AC50,[6],0.395 µM (active)
same,AC50,[14],1.78 µM (active)
same,AC50,[16],2.05 µM (active)
same,outcome,[5],inactive
same,AC50,[7],35.8 µM (active)
same,outcome,[11],inactive
COc1ccc2nc(N)sc2c1,AC50,[4],14.9 µM (active)
C/C=C\C/C=C/CCCCCCCCOC(C)=O,AC50,[4],25 µM (active)
same,AC50,[7],16.3 µM (active)
same,AC50,[13],17.2 µM (active)
same,outcome,[11],inactive
CCC(CC)C(=O)O,outcome,[2],inactive
Cc1ccc(N)c([N+](=O)[O-])c1,outcome,[3],inactive
same,outcome,[15],inactive
CC(CC=O)CCCC(C)(C)O (stereo not given),outcome,[4],inactive
same,outcome,[17],inactive
same,outcome,[18],inactive
C=COCCCC,AC50,[15],25 µM (active)
CCCCC/C=C\C/C=C\CCCCCCCC(=O)OC,AC50,[2],45.1 µM (active)
same,AC50,[15],25 µM (active)
same,AC50,[16],16.9 µM (active)
same,AC50,[7],8.31 µM (active) and 6.11 µM (active)
same,AC50,[13],9.68 µM (active) and 8.87 µM (active)
same,outcome,[10],inactive
same,AC50,[11],6.14 µM (active)
same,outcome,[11],inactive
same,outcome,[17],inactive
same,outcome,[18],inactive
